KCNQ2 inh: rat KCNQ2 potassium channel inhibitors, primary screen, cell-based, CHO-K1, FluxOR thallium flux, B-score; 20 min; stronger effect = lower value; AID 2156, 2009; actives 1.1% (n = 310,000); B-score at 10 µM;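 active = fluorescence ratio B-score at most minus 3 library SDs, with starting brightness B-score within 2 library SDs, cut at about -5.5 in these data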
Target sequence (O88943 whole entry, looked up): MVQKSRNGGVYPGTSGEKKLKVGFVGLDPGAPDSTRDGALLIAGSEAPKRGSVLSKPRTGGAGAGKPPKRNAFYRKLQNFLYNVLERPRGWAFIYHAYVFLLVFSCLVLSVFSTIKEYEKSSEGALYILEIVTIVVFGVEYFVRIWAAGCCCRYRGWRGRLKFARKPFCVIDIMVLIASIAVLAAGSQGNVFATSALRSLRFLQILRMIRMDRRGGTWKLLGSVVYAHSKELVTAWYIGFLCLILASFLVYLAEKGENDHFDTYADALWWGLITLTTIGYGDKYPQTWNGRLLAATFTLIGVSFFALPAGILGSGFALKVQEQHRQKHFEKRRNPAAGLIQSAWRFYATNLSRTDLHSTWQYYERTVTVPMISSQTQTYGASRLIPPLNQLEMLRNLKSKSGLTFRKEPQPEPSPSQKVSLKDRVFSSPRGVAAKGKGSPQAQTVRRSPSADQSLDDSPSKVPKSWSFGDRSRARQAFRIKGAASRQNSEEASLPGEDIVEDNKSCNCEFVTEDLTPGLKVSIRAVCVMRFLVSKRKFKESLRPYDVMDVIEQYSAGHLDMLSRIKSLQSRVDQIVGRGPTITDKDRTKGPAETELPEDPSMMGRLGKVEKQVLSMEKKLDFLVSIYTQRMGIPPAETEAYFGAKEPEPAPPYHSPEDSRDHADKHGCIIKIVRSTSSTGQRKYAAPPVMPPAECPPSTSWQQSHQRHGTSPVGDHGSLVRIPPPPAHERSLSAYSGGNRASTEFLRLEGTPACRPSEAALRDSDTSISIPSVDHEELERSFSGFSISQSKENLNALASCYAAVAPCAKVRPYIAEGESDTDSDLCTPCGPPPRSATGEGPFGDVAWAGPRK
KCNQ2 pot: potentiators of rat KCNQ2 potassium channel; actives 0.54% (n = 310,000); Potassium voltage-gated channel subfamily KQT member 2 (Rattus norvegicus), O88943; CHO-K1 KCNQ2, FluxOR thallium flux fluorescence; stronger effect = higher value; B-score at 10 µM;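 active = fluorescence ratio B-score at least 3 SD of library B-scores, with initial fluorescence B-score within 3 of them, cut at about 5.3 in these data; same plate scores as AID 2156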;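 note: B-score of peak minus minimum over baseline fluorescence ratio after K+ and Tl+ stimulus; positive B-score means potentiation of KCNQ2 with more thallium influx and brighter signal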
An asterisk follows results filed as active; i = inactive; / = no result shown. Most compounds without a hit are left out; they make up all but 1.6% or so of the library.

SMILES | KCNQ2 inh | KCNQ2 pot
Cc1cc2ncn(-c3ncnc4sc5c(c34)CCC(C)C5)c2cc1C (stereo not given) | -5.9* | -5.9
CNc1ccccc1C(=O)OC(C)C(=O)Nc1ccc(Cl)cn1 (stereo not given) | i | 0.65
COc1cccc(Oc2nnnn2-c2ccccc2)c1 | i | /
CC(C(=O)N1CCc2ccccc2C1)N1C(=O)c2ccccc2C1=O (stereo not given) | i | 0.16
CCCCN(CCCC)C(=O)C1(P(=O)(c2ccccc2)c2ccccc2)CCC1 | -6.2* | -6.2
N#CCCN(C(=O)COc1ccc(C#N)cc1)c1ccc(F)cc1 | i | /
CCN(CC)S(=O)(=O)c1cccc(C(=O)OCC(=O)NCc2ccccc2OC)c1 | -6.5* | -6.5
Clc1ccc(CSc2nnc(CNc3cccc(Cl)c3)o2)cc1 | -5.7* | -5.7
COC1(OC)N=C(N)C2(C#N)C(c3ccc(F)cc3)C12C#N (stereo not given) | i | 1.8
O=S(=O)(c1ccccc1)N(CC1CO1)c1cccc2ccccc12 (stereo not given) | i | 1.1
O=C(Nc1ccccc1C(=O)Nc1ccccc1C(=O)O)c1ccccc1 | -5.9* | -5.9
CCCN(CCC)C(=O)CC(c1ccccc1)c1cc(C)ccc1O (stereo not given) | -6* | -6
Nc1ccccc1C(O)(Cc1ccccc1)c1ccccc1 (stereo not given) | i | 0.16
O=C(COC(=O)CN1C(=O)C(=O)c2ccccc21)OCN1C(=O)c2ccccc2C1=O | i | 0.47
CC(c1ccco1)N(C(=O)C12CC3(C)CC(C)(CC(C)(C3)C1)C2)c1ccccn1 (stereo not given) | -6.3* | -6.3
Cc1occc1C(=O)NNS(=O)(=O)c1ccc([N+](=O)[O-])cc1 | i | /
O=C(OC1CCOC1=O)c1ccc(NS(=O)(=O)c2cccs2)cc1 (stereo not given) | i | 1.3
c1ccc(CCn2c3ccccc3c3nnc(SCc4ccc5nonc5c4)nc32)cc1 | -6.2* | -6.2
Cc1ccc(OCCCSc2ncccn2)cc1C | i | /
Cc1ccc(CNC(=O)c2cn(C3CCCC3)c(=O)c3c2c2ccccc2n3C)o1 | -8* | -8
O=C(NC(Cc1ccccc1)C(=O)O)/C(=C/c1ccc([N+](=O)[O-])cc1)NC(=O)c1ccccc1 (stereo not given) | i | /
C=CCn1c(SCC)nc2sc3c(c2c1=O)CCc1ccccc1-3 | i | /
COc1ccc(-c2cc(C(F)(F)F)nc(N3CCN(Cc4ccccc4)CC3)n2)cc1OC | -5.6* | -5.6
COc1ccc(C2(C(=O)NCCc3ccccc3)CCCC2)cc1 | i | /
O=C(OCc1ccc(C(=O)c2ccccc2)cc1)c1cccc(-c2nnc(-c3ccccc3)o2)c1 | i | /
SMILES | KCNQ2 inh | KCNQ2 pot
CCNC(=S)N1N=C2c3ccccc3CCC2C1c1ccc(F)cc1 (stereo not given) | i | 0.92
O=c1c2ccccc2[nH]c(=S)n1CCc1ccccc1 | i | 7.2*
CC(C)(C)NC(=O)COC(=O)C1c2ccccc2Oc2ccccc21 | -5.7* | -5.7
CCc1ccc(OCCNC(=O)c2ccccc2SCc2ccccc2)cc1 | i | /
COC(=O)c1ccc2c(c1)C(C)(C)C(/C=C/c1ccc(O)cc1)=[N+]2C | i | /
CCN(CC)S(=O)(=O)c1ccc(N2CCOCC2)c(NC(=O)c2cc3ccccc3oc2=O)c1 | -5.5* | -5.5
O=C(/C(=C/c1ccc(Cl)cc1)c1nc2ccccc2[nH]1)c1cccs1 | -6.3* | -6.3
CCCCOc1ccc(C(=O)NN2C(=O)NC3(CCCCC3)C2=O)cc1OC | i | 2
C=CCn1c(Oc2ccc(C=O)cc2OCC)nc2c1c(=O)n(C)c(=O)n2C | i | 2.4
CC(C)CCNC(=O)C1CC(c2ccccc2[N+](=O)[O-])=NO1 (stereo not given) | i | /
Cc1ccc(S(=O)(=O)N(C)c2c(C)ccc(S(=O)(=O)N3CCN(C)CC3)c2C)cc1 | i | /
Cc1ccc(NC(=O)CSc2nnc(C3CC3)n2N)cc1S(=O)(=O)N1CCOCC1 | i | 0.39
O=c1c2ccccc2nc(-c2ccccc2Cl)n1O | i | /
O=c1[nH]c2ccccc2[n+]([O-])c1-c1ccccc1 | i | /
O=C(Nc1ccccc1)NC1CCCCC1 | i | 0.04
O=C(c1cnc2ccccc2n1)N1CCN(c2ccc(C(F)(F)F)cn2)CC1 | i | /
Cc1c(Cc2ccccc2)c(=O)oc2c(C)c(OC(C)C(=O)N[C@@H](Cc3ccccc3)C(=O)O)ccc12 (stereo not given in full) | -7.7* | -7.7
Cc1cccc(-n2cc(-c3ccccc3)c3c(N4CCOCC4)ncnc32)c1 | -6.7* | -6.7
CC(C)C(CCNC(=O)CN1C(=O)c2ccccc2C1=O)c1ccco1 (stereo not given) | i | /

Source: PubChem BioAssay
